The source made the active and inactive calls. How the source made its calls: active means hit-call score of the fitted dose curve at least 0.9, where 1 is the maximum; inactive means score below 0.9.
Key:
[1] = read-out: Vascular endothelial growth factor receptor 2 (Homo sapiens) (UniProt P35968); assay: BSK_4H_VEGFRII: BioMAP Diversity Plus: 4H Assay for Vascular endothelial growth factor receptor 2 (VEGFR2) Biomarker Activity (AID 2283031); conditions: primary human endothelial cells (HUVEC); actives raise or lower the signal;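 on AC50: cell-surface VEGFR2 protein level quantified by ELISA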
Method in brief: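 In this multiplexed HUVEC system, biomarker ELISA was performed after 24 h chemical exposure. Parallel SRB staining (TCA fixation, 560 nm) tracked cytotoxicity; DMSO served as baseline.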

[2] = read-out: Human Leukocyte Antigen - DR isotype (HLADR), HLA-DRA (gene 3122); assay: BSK_BE3C_HLADR: BioMAP Diversity Plus: BE3C Assay for Human Leukocyte Antigen - DR isotype (HLADR) Biomarker Activity (AID 2283032); conditions: primary human bronchial epithelial cells; actives raise or lower the signal
Method in brief: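 Human primary bronchial epithelial cells in the BE3C system were exposed to chemicals for 24 h, after which HLA-DR levels were quantified by ELISA. Activity was fitted bidirectionally, gain or loss of signal, against DMSO as negative control and baseline.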

[3] = read-out: Vascular cell adhesion molecule 1 (VCAM1), VCAM1 (gene 7412); assay: BSK_4H_VCAM1: BioMAP Diversity Plus: 4H Assay for Vascular cell adhesion molecule 1 (VCAM1) Biomarker Activity (AID 2283033); conditions: primary human endothelial cells (HUVEC); actives raise or lower the signal;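 on outcome: cell-surface VCAM-1 protein measured by ELISA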
Method in brief: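 Primary human umbilical vein endothelial cells were exposed to chemicals for 24 h, after which VCAM-1 was quantified by ELISA. Responses were fitted bidirectionally against DMSO as negative control and activity baseline.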

[4] = read-out: Interferon-gamma inducible Protein 10 (IP10), CXCL10 (gene 3627); assay: BSK_BE3C_IP10: BioMAP Diversity Plus: BE3C Assay for Interferon-gamma inducible Protein 10 (IP10) Biomarker Activity (AID 2283034); conditions: primary human bronchial epithelial cells; actives raise or lower the signal
Method in brief: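 Human primary bronchial epithelial cells were exposed to chemicals for 24 hours, after which IP-10 levels were measured by ELISA. Data were fitted bidirectionally against DMSO, which served as the negative control and activity baseline.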

[5] = read-out: Monokine induced gamma interferon (MIG), CXCL9 (gene 4283); assay: BSK_BE3C_MIG: BioMAP Diversity Plus: BE3C Assay for Monokine induced gamma interferon (MIG) Biomarker Activity (AID 2283035); conditions: primary human bronchial epithelial cells; actives raise or lower the signal;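 on outcome: MIG protein measured by ELISA in BE3C cultures after 24 h of dosing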
Method in brief: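 MIG level was determined by ELISA after 24 h chemical treatment of primary human bronchial epithelial cells. Values were fitted bidirectionally with DMSO as the negative control and activity baseline.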

[6] = read-out: Transforming growth factor beta 1 (TGFb1), TGFB1 (gene 7040); assay: BSK_BE3C_TGFb1: BioMAP Diversity Plus: BE3C Assay for Transforming growth factor beta 1 (TGFb1) Biomarker Activity (AID 2283036); conditions: primary human bronchial epithelial cells; actives raise or lower the signal
Method in brief: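 Human primary bronchial epithelial cells (BE3C system) were dosed with chemical and TGF-b1 levels measured by ELISA at 24 h. Activity was fitted bidirectionally relative to DMSO negative control as baseline.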

[7] = read-out: Plasminogen activator inhibitor-1 (PAI1), SERPINE1 (gene 5054); assay: BSK_BE3C_PAI1: BioMAP Diversity Plus: BE3C Assay for Plasminogen activator inhibitor-1 (PAI1) Biomarker Activity (AID 2283037); conditions: primary human bronchial epithelial cells; actives raise or lower the signal
Method in brief: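 Human primary bronchial epithelial cells were exposed to chemical for 24 h, then PAI-1 was quantified by ELISA. Activity was fitted bidirectionally relative to the DMSO negative control baseline.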

[8] = read-out: urokinase plasminogen activator (uPA), PLAU (gene 5328); assay: BSK_BE3C_uPA: BioMAP Diversity Plus: BE3C Assay for urokinase plasminogen activator (uPA) Biomarker Activity (AID 2283038); conditions: primary human bronchial epithelial cells; actives raise or lower the signal;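 on outcome: uPA protein level quantified by ELISA in cell cultures; uPA read one day after compound addition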
Method in brief: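 Using confluent primary human lung bronchial epithelial cultures, we dosed chemicals, waited 24 h, then ran a uPA ELISA, fitting bidirectionally against DMSO.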

[9] = read-out: Urokinase-type plasminogen activator receptor (uPAR), PLAUR (gene 5329); assay: BSK_BE3C_uPAR: BioMAP Diversity Plus: BE3C Assay for Urokinase-type plasminogen activator receptor (uPAR) Biomarker Activity (AID 2283039); conditions: primary human bronchial epithelial cells; actives raise or lower the signal;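 on outcome: uPAR protein level measured by ELISA on the cells; cells exposed to compound for one day before measurement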
Method in brief: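 Primary human bronchial epithelial cells were dosed with chemical and harvested 24 h later; uPAR was quantified by ELISA. Activity was fitted bidirectionally against DMSO as negative control and baseline.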

[10] = read-out: Interleukin-6 (IL6), IL6 (gene 3569); assay: BSK_CASM3C_IL6: BioMAP Diversity Plus: CASM3C Assay for Interleukin-6 (IL6) Biomarker Activity for (AID 2283040); conditions: primary human coronary artery smooth muscle cells; actives raise or lower the signal

Row | Structure (SMILES) | outcome [1] | outcome [2] | AC50 [3] | outcome [4] | outcome [5] | outcome [6] | outcome [7] | outcome [8] | outcome [9] | outcome [10] | outcome [3] | AC50 [1] | AC50 [2] | AC50 [4] | AC50 [6] | AC50 [7] | AC50 [8] | AC50 [9] | AC50 [5]
1 | CCc1ccc(O)c(C(C)(C)C)c1 | inactive | inactive | 31.1 µM (active) | inactive | inactive | inactive | inactive | inactive | inactive | inactive |  |  |  |  |  |  |  |  | 
2 | O=C(O)c1cccc(C(=O)O)c1 | inactive | inactive |  | inactive | inactive | inactive | inactive | inactive | inactive | inactive | inactive |  |  |  |  |  |  |  | 
3 | Cc1nc(-c2ccccn2)ncc1C(=O)Nn1cc(C)c2cc(F)ccc21 | inactive | inactive |  | inactive | inactive | inactive | inactive | inactive | inactive | inactive | inactive |  |  |  |  |  |  |  | 
4 | Cn1c(=O)c2[nH]cnc2n(C)c1=O | inactive | inactive |  | inactive | inactive | inactive | inactive | inactive | inactive | inactive | inactive |  |  |  |  |  |  |  | 
5 | CCCCCCCCCCCCCCO |  | inactive | 34.2 µM (active) | inactive | inactive | inactive | inactive | inactive | inactive | inactive |  | 32.6 µM (active) |  |  |  |  |  |  | 
6 | CCCCCCCCCCCCCCCCOS(=O)(=O)O | inactive |  |  |  | inactive |  |  |  |  | inactive | inactive |  | 15.1 µM (active) | 10.5 µM (active) | 16 µM (active) | 15.1 µM (active) | 15.7 µM (active) | 16.1 µM (active) | 
7 | Cc1ncc([C@@H](CCCCCCc2ccc3c(n2)NCCC3)CC(=O)O)cn1 | inactive | inactive |  | inactive | inactive | inactive | inactive | inactive | inactive | inactive | inactive |  |  |  |  |  |  |  | 
8 | S=P(N1CC1)(N1CC1)N1CC1 | inactive | inactive |  | inactive | inactive | inactive | inactive | inactive | inactive | inactive | inactive |  |  |  |  |  |  |  | 
9 | CCOC(N)=O | inactive | inactive |  | inactive | inactive | inactive | inactive | inactive | inactive | inactive | inactive |  |  |  |  |  |  |  | 
10 | CC[C@H](C)C(=O)O[C@H]1C[C@H](O)C=C2C=C[C@H](C)[C@H](CC[C@@H](O)C[C@@H](O)CC(=O)O)[C@H]21 | inactive | inactive |  | inactive | inactive | inactive | inactive | inactive | inactive | inactive | inactive |  |  |  |  |  |  |  | 
11 | OCCNCCO | inactive | inactive |  | inactive | inactive | inactive | inactive | inactive | inactive | inactive | inactive |  |  |  |  |  |  |  | 
12 | O=C(O)[C@H](O)[C@@H](O)C(=O)O | inactive | inactive |  | inactive | inactive | inactive | inactive | inactive | inactive | inactive | inactive |  |  |  |  |  |  |  | 
13 | Cc1ccc(S(=O)(=O)NC(=O)NN2CCCCCC2)cc1 | inactive | inactive |  | inactive | inactive | inactive | inactive | inactive | inactive | inactive | inactive |  |  |  |  |  |  |  | 
14 | CC(C)C(=O)Nc1ccc([N+](=O)[O-])c(C(F)(F)F)c1 | inactive | inactive |  | inactive | inactive | inactive | inactive | inactive | inactive | inactive | inactive |  |  |  |  |  |  |  | 
15 | OC(CCl)CCl | inactive | inactive |  | inactive | inactive | inactive | inactive | inactive | inactive | inactive | inactive |  |  |  |  |  |  |  | 
16 | CNC(C)=O | inactive | inactive |  | inactive | inactive | inactive | inactive | inactive | inactive | inactive | inactive |  |  |  |  |  |  |  | 
17 | CC1(C)C(=O)N(Cl)C(=O)N1Cl | inactive | inactive |  | inactive | inactive | inactive | inactive | inactive | inactive | inactive | inactive |  |  |  |  |  |  |  | 
18 | C=CCc1cc(S(=O)(=O)c2ccc(O)c(CC=C)c2)ccc1O |  |  | 32.3 µM (active) |  |  |  |  |  |  | inactive |  | 20 µM (active) | 8.38 µM (active) | 13.4 µM (active) | 10.5 µM (active) | 10.8 µM (active) | 23.5 µM (active) | 15.4 µM (active) | 29.8 µM (active)
19 | c1ccc2cc3ccccc3cc2c1 | inactive | inactive |  | inactive | inactive | inactive | inactive | inactive | inactive | inactive | inactive |  |  |  |  |  |  |  | 
